Where a name gives a salt, the structure may show the parent alone.
What was measured:
Settings in all cases: incubation time: 27 h, anaerobic, 37 °C;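 for the amine columns active = adjusted P below 0.05 in both replicates with a change the same way and a mean fold change under 0.8 or over 1.25; inactive = the rest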
[1] = tested on: Clostridium sporogenes DSM 1664; test: growth (OD595) fold change vs plate DMSO controls (fold change (ratio)); higher = more growth
Method in brief: (§1)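 To obtain OD, 595 nm absorbance readings were blank-subtracted, corrected for compound background using 20 µM compound solutions in water, and multiplied by a calibration factor of 5. They came from 96-well mGAM cultures grown anaerobically for 27 h at 37 °C and shaken before reading. Growth is the fold change relative to the median of plate DMSO controls. Two biological replicates were averaged, and fold changes above 1.5 were set to NA.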

Escherichia coli IAI1 [2] = test: as above
Method in brief: as §1

[3] = tested on: Klebsiella aerogenes DSM 30053; test: as above
Method in brief: as §1

[4] = tested on: Ruminococcus gnavus DSM 108212; test: as above
Method in brief: as §1

[5] = tested on: Klebsiella aerogenes DSM 30053; test: fold change of Histamine concentration vs plate DMSO controls (fold change (ratio)); higher = more amine produced, active = hit call of the paper (significant change in both replicates, either direction)
Method in brief: (§2)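 Amines were quantified by LC–triple-quadrupole MS in dynamic MRM mode against external calibration curves, with drift correction within each batch. The samples were whole anaerobic mGAM cultures of four gut bacterial strains, grown for 27 h at 37 °C in 80 µL wells and extracted with cold acetonitrile/methanol with 0.1% formic acid, then centrifuged. Values are reported as fold change over DMSO controls on the same plate. The mean of 2 biological replicates is given.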

[6] = tested on: Clostridium sporogenes DSM 1664; test: fold change of Tryptamine concentration vs plate DMSO controls (fold change (ratio)); higher = more amine produced, active = hit call of the paper (significant change in both replicates, either direction)
Method in brief: as §2

[7] = tested on: Ruminococcus gnavus DSM 108212; test: as above
Method in brief: as §2

Escherichia coli IAI1 [8] = test: fold change of Putrescine concentration vs plate DMSO controls (fold change (ratio)); higher = more amine produced, active = hit call of the paper (significant change in both replicates, either direction)
Method in brief: as §2

[9] = tested on: Klebsiella aerogenes DSM 30053; test: as above
Method in brief: as §2

Escherichia coli IAI1 [10] = test: fold change of Cadaverine concentration vs plate DMSO controls (fold change (ratio)); higher = more amine produced, active = hit call of the paper (significant change in both replicates, either direction)
Method in brief: as §2

[11] = tested on: Klebsiella aerogenes DSM 30053; test: as above
Method in brief: as §2

[12] = tested on: Ruminococcus gnavus DSM 108212; test: fold change of 2-Phenylethylamine concentration vs plate DMSO controls (fold change (ratio)); higher = more amine produced, active = hit call of the paper (significant change in both replicates, either direction)
Method in brief: as §2

| SMILES | growth [1] | growth (Escherichia coli IAI1 [2]) | growth [3] | growth [4] | fold change of Histamine concentration [5] | fold change of Tryptamine concentration [6] | fold change of Tryptamine concentration [7] | fold change of Putrescine concentration (Escherichia coli IAI1 [8]) | fold change of Putrescine concentration [9] | fold change of Cadaverine concentration (Escherichia coli IAI1 [10]) | fold change of Cadaverine concentration [11] | fold change of 2-Phenylethylamine concentration [12] |
| --- | --- | --- | --- | --- | --- | --- | --- | --- | --- | --- | --- | --- |
| C[n+]1ccccc1/C=N/O [Pralidoxime chloride] (20 µM) | 1.19 | 0.995 | 1.01 | 1.05 | 1.13 (inactive) | 1.02 (inactive) | 1.01 (inactive) | 0.968 (inactive) | 1.04 (inactive) | 1.02 (inactive) | 0.991 (inactive) | 1.01 (inactive) |
| O=C(OCC(O)CO)c1ccccc1Nc1ccnc2cc(Cl)ccc12 (configuration not stated) [Glafenine hydrochloride] (20 µM) | 1.08 | 0.957 | 0.977 | 0.831 | 1.01 (inactive) | 0.965 (inactive) | 1.03 (inactive) | 0.998 (inactive) | 0.999 (inactive) | 0.998 (inactive) | 1.01 (inactive) | 1.04 (inactive) |
| C[C@@H]1CCO[C@H]2Cn3cc(C(=O)NCc4ccc(F)cc4F)c(=O)c(O)c3C(=O)N12 [Dolutegravir] (20 µM) | 1.06 | 1.02 | 0.992 | 0.891 | 1.08 (inactive) | 1.02 (inactive) | 0.954 (inactive) | 1.07 (inactive) | 0.999 (inactive) | 0.984 (inactive) | 0.987 (inactive) | 0.941 (inactive) |
| C[N+](C)(C)C[C@H](O)CC(=O)[O-] [Levocarnitine] (20 µM) | 0.997 | 1 | 0.994 | 0.966 | 1.04 (inactive) | 0.955 (inactive) | 1.07 (inactive) | 1.02 (inactive) | 1.03 (inactive) | 0.929 (inactive) | 1.09 (inactive) | 1.22 (inactive) |
| CC(=O)N[C@@H](CC(=O)O)C(=O)N[C@@H](CCC(=O)O)C(=O)O [Spaglumic acid] (20 µM) | 1.09 | 0.992 | 1.03 | 1.18 | 1.03 (inactive) | 1.02 (inactive) | 0.995 (inactive) | 0.939 (inactive) | 0.993 (inactive) | 0.988 (inactive) | 0.988 (inactive) | 1.02 (inactive) |
| C[C@]12CC[C@@H]3c4ccc(O)cc4CC[C@H]3[C@@H]1CC[C@@H]2O [Estradiol-17 beta] (20 µM) | 1.22 | 1.01 | 1.14 | 1.17 | 1.03 (inactive) | 0.984 (inactive) | 1.04 (inactive) | 0.989 (inactive) | 1 (inactive) | 1 (inactive) | 1 (inactive) | 1.04 (inactive) |
| CCOC(=O)c1ccc(C#Cc2ccc3c(c2)C(C)(C)CCS3)nc1 [Tazarotene] (20 µM) | 1.02 | 0.951 | 0.961 | 0.972 | 1.02 (inactive) | 1.17 (inactive) | 1.22 (inactive) | 0.958 (inactive) | 0.977 (inactive) | 0.942 (inactive) | 1.04 (inactive) | 1.22 (inactive) |
| O=C(NCC(O)CO)c1c(I)c(C(=O)NCC(O)CO)c(I)c(N(CCO)C(=O)CO)c1I (configuration not stated) [Ioversol] (20 µM) | 1.09 | 0.998 | 1.01 | 1.11 | 0.997 (inactive) | 1.11 (inactive) | 1.11 (inactive) | 0.923 (inactive) | 0.975 (inactive) | 0.924 (inactive) | 1.02 (inactive) | 1.12 (inactive) |
| CC1=C(CC(=O)O)c2cc(F)ccc2/C1=C\c1ccc([S+](C)[O-])cc1 (configuration not stated) [Sulindac] (20 µM) | 1.15 | 1.08 | 1.02 | 1.3 | 0.931 (inactive) | 1.04 (inactive) | 1.03 (inactive) | 1.02 (inactive) | 0.951 (inactive) | 0.995 (inactive) | 1.02 (inactive) | 1 (inactive) |
| Cc1cc2nc3c(=O)[nH]c(=O)nc-3n(C[C@H](O)[C@H](O)[C@H](O)CO)c2cc1C [Riboflavine] (20 µM) | 1.09 | 0.982 | 0.997 | 0.982 | 0.984 (inactive) | 1 (inactive) | 1.08 (inactive) | 0.989 (inactive) | 0.964 (inactive) | 1.01 (inactive) | 0.994 (inactive) | 1.15 (inactive) |
| O=C(CCCCC(=O)Nc1c(I)cc(I)c(C(=O)O)c1I)Nc1c(I)cc(I)c(C(=O)O)c1I [Iodipamide] (20 µM) | 0.854 | 1.01 | 0.982 | 0.98 | 1.04 (inactive) | 1.02 (inactive) | 0.925 (inactive) | 1.13 (inactive) | 1.02 (inactive) | 1.01 (inactive) | 0.989 (inactive) | 0.892 (inactive) |

Reference: the supplement of paper PMC12494721
